In PubChem BioAssay AID1001 (Sanford-Burnham Center for Chemical Genomics, 2008) one finds activation fold data, which are given here for 63 compounds.

Among all 200,000 compounds or so, about 50 (0.03%) were called active. No rule for the calls is given here. The entries come from a sample that favours actives as a whole. Entries with a potency or affinity are not part of this list.

Sequence of Alkaline phosphatase, tissue-nonspecific isozyme (Homo sapiens) (P05186 whole entry, looked up): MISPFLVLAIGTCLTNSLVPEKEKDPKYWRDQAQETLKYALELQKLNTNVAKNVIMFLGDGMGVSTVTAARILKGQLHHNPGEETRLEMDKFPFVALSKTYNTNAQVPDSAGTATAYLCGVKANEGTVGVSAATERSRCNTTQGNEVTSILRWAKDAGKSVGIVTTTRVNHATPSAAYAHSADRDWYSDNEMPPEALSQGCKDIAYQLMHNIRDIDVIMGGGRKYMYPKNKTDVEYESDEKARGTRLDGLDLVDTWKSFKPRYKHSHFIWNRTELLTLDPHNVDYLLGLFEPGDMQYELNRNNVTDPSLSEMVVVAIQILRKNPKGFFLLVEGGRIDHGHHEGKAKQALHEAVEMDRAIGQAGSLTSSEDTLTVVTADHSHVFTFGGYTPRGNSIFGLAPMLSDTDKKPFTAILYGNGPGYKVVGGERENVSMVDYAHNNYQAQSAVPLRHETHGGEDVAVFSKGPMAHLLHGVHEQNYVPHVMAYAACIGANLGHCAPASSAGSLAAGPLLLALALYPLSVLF

The test addresses Alkaline phosphatase, tissue-nonspecific isozyme (Homo sapiens) (UniProt P05186). Put plainly: stimulation of alkaline phosphatase TNAP activity – biochemical, luminescent, no phosphate acceptor, uHTS, primary screen (AID 1001). Conditions: purified TNAP, luminescent activation assay, at 20 µM, stronger effect = higher value.
`O=C(CSc1nnc(-c2ccccc2)n1-c1ccc(Cl)cc1)N/N=C/c1ccco1`: the activation fold is 1 (inactive). To `C/C(=N\NC(=O)c1ccc(Cn2cc([N+](=O)[O-])cn2)o1)c1cccc(NC(=O)C(C)C)c1` belongs 1.1 (inactive). To `CCCCNC(=O)CCC(=O)NNc1nc2ccccc2c2nc(-c3ccccc3)nn12` belongs 1.6 (inactive).

Take `CCOC(=O)C1(Cc2cccc(OC)c2)CCN(Cc2cnc(C)s2)CC1`: the activation fold was 1 (inactive).

Turning to `Cc1ccc(O)c(-c2cc(-c3ccccc3[N+](=O)[O-])[nH]n2)c1`, the activation fold was 2.3 (inactive). Consider `OCCNc1ncnc2c1c(-c1ccccc1)c(-c1ccccc1)n2Cc1ccco1`, for which the activation fold was 1.1 (inactive).

For `CN1CCN(C(c2ccccn2)c2cc(Cl)c3cccnc3c2O)CC1` (stereo not drawn), the activation fold is 2.5 (inactive). As for `OC(Cn1ccnc1)c1ccc(Cl)cc1Cl` (stereo not drawn), the activation fold is 1 (inactive).

Take `COc1cccc(/C=N/NC(=O)c2[nH]c(C)c(C(=O)N/N=C/c3cccc(OC)c3)c2C)c1`: the activation fold was 1.2 (inactive). In the case of `CCOC(=O)N1CCC(NC(=O)CSc2cc(=O)n(CC)c3ccccc23)CC1`, the activation fold was 1.2 (inactive). For `COC(=O)c1ccc(/C=C2\N=C(SC)SC2=O)cc1` the value was 1.1 (inactive); for `CCCCC(=O)Nc1ccc(C(=O)OC2CCCCC2)cc1`, 1 (inactive). For `Cc1ccc(NC(=O)NC2(C(=O)NCc3ccccc3)CCCCC2)cc1`, the activation fold was 1.1 (inactive). To `Cc1ccc(-c2csc(NC(=O)CSC3=NCCS3)n2)cc1` belongs 1.1 (inactive). To `O=C(OCC1O[C@@H](OC(=O)c2cc(O)c(O)c(O)c2)[C@@H](OC(=O)c2cc(O)c(O)c(O)c2)[C@@H](OC(=O)c2cc(O)c(O)c(O)c2)[C@@H]1OC(=O)c1cc(O)c(O)c(O)c1)c1cc(O)c(O)c(O)c1` (stereo partly drawn) belongs 3 (active); to `CC(=O)c1sc(NC(=O)C(C)(C)C)nc1C`, 1.1 (inactive); to `CCc1ccc(CNC(=O)Cn2nc(-c3ccccc3)ccc2=O)cc1`, 1 (inactive). Take `Cc1cc(Cl)ccc1OCC(=O)NCCOC(=O)Nc1sc(=S)n(C)c1C`: the activation fold is 1.2 (inactive). In the case of `CCOc1ccccc1NC(=O)NC1CC2CCCC(C1)N2Cc1nnnn1CCc1ccccc1` (stereo not drawn), the activation fold was 1.4 (inactive). For `CCCCOC(=O)c1ccc(NC(=O)CSCc2n[nH]c(=O)[nH]2)cc1` the value was 1.4 (inactive); for `COc1ccc(-n2cc(CNCCc3nc(C)cc(C)n3)c(-c3ccccc3Cl)n2)cc1`, 1 (inactive).

With `Cc1ccc(NC(=O)c2cccc(S(C)(=O)=O)c2)cc1`, the activation fold is 1.1 (inactive). Turning to `Cc1cc([N+](=O)[O-])nn1CC(=O)Nc1cc(F)ccc1F`, the activation fold is 1 (inactive).

For `Cc1cccc(NCc2nc(-c3ccccc3)no2)c1`, the activation fold was 1.1 (inactive). For the compound `Oc1c(C(c2ccc(Cl)cc2)N2CCCC2)cc(Cl)c2cccnc12` (stereo not drawn), the activation fold is 1.2 (inactive). For `O=C(COc1ccc(Cl)cc1)NCc1nnc(SCC(=O)NCCc2ccccc2)o1` the value was 1.1 (inactive); for `Cc1c(C(=O)Oc2cc(N)n(S(C)(=O)=O)n2)cccc1[N+](=O)[O-]`, 1 (inactive); for `COc1ccc(C(=O)N/C(=C\c2ccccc2)C(=O)NC(CC(C)C)C(=O)O)cc1` (stereo not drawn), 1.1 (inactive).

For the compound `Cn1cc(Cl)c(C(=O)NC2CCCCCC2)n1`, the activation fold was 1.2 (inactive). For the compound `COc1ccc2nc(C)cc(SCC(=O)NNC(=O)COc3cccc4ccccc34)c2c1`, the activation fold was 2.1 (inactive).

For `CC(/C=N/NC(=O)Cc1cccs1)=C\c1ccccc1`, the activation fold was 1 (inactive). For `CC(C)OC(=O)C1C2C=CC3(CN(C(C)c4ccc(Br)cc4)C(=O)C13)O2` (stereo not drawn) the value was 1.1 (inactive). For `CCOc1cc(-n2cnnn2)c(OCC)cc1NC(=O)c1cnccn1`, the activation fold is 1.1 (inactive). Turning to `Cc1cc(N2CCCCC2)nc(N)n1`, the activation fold is 1.1 (inactive). For `C=CCNC(=S)NNC(=O)C(CCC(C)C)CC(C)(C)O` (stereo not drawn) the value was 1.1 (inactive). For `O=C(CSc1nnc(-c2ccncc2)n1Cc1ccccc1)NCCc1ccccc1` the value was 1.2 (inactive). To `COCCNC(=S)N/N=C(\C)c1ccccc1OC` belongs 1.1 (inactive); to `COc1ccc(CN2CCNC(=O)C2CC(=O)NCc2ccc(C)s2)c(OC)c1` (stereo not drawn), 1.1 (inactive); to `CCN1/C(=C/C(C)=C/c2sc3ccccc3[n+]2CC)Sc2ccccc21`, 0.4 (inactive).

With `CCCCCCCC(=O)NNC(=O)c1ccc(F)cc1`, the activation fold is 2.1 (inactive). For `O=C(Nc1cccc2ccccc12)c1ccc([N+](=O)[O-])s1` the value was 1 (inactive); for `C/C(=N\Nc1ccc(C(=O)O)cc1)c1nc2ccccc2n1C`, 0.9 (inactive); for `COc1ccc(Cl)cc1NC(=O)CN1CCC(n2nnc3cc(F)ccc32)CC1`, 1.5 (inactive). As for `C=CCNC(=S)NNC(=O)C(CCCC)CC(C)O` (stereo not drawn), the activation fold was 1.7 (inactive).

Take `COc1nc(-c2cnccn2)sc1C`: the activation fold was 1.1 (inactive). In the case of `CCCCCC(=O)NNC(=O)c1ccc(F)cc1`, the activation fold was 1 (inactive). As to `Cc1cc(N2CCCCC2)nc(NCc2ccccc2)n1`, the activation fold was 1 (inactive). To `COC(=O)c1cc(O)c(O)c(O)c1` belongs 1 (inactive); to `CCN(CC)c1ccc(C=Nc2ccc(C)cc2)c(O)c1`, 0.9 (inactive); to `Cc1ccc(S(=O)(=O)NNC(=O)C(=O)NNc2ccccn2)cc1`, 2.9 (inactive). Turning to `COC(=O)c1ccc2nc(Nc3nc4ccc(F)cc4s3)sc2c1`, the activation fold is 1.2 (inactive). For `CSC1=C(C#N)C2(CCCC2)C(C#N)=C(N)N1` the value was 1.1 (inactive); for `CCOc1ccc(-n2cc(-c3ccccc3)c3c(N4CCOCC4)ncnc32)cc1`, 1.1 (inactive); for `Clc1ccc(-c2nc3ccccn3c2CN2CCCCC2)cc1`, 1.1 (inactive).

Turning to `Cn1nc(CC(=O)NC2CCCCCC2)c2ccccc2c1=O`, the activation fold is 1.1 (inactive). To `CCOC(=O)/C(N=Nc1sc(C(=O)OCC)c(C)c1C(=O)OCC)=C(\C)O` belongs 1 (inactive); to `Cc1c(Cl)c(C(=O)NNC(=S)Nc2ccc(F)cc2)nn1C`, 2.7 (inactive); to `O=C(O)/C=C/C(=O)N1CCN(S(=O)(=O)c2cccc(C(F)(F)F)c2)CC1`, 1.1 (inactive). With `C=CCN(CC=C)C(=O)C1CCC(C(=O)N(CC=C)CC=C)CC1` (stereo not drawn), the activation fold was 1 (inactive). To `O=C(CCN1C(=O)/C(=C/c2ccccc2)SC1=S)NNC(=O)c1cccnc1` belongs 1.6 (inactive). To `CCNC(=S)NC1CC2CCC(C1)N2Cc1ccccc1` (stereo not drawn) belongs 1 (inactive); to `CCOC(=O)CSc1nc2c(sc3ccc([N+](=O)[O-])cc32)c(=O)n1Cc1ccco1`, 1.1 (inactive); to `COCc1nnc(NC(=O)c2ccc(OC)cc2OC)s1`, 1.1 (inactive).
